Publication PMC7819943, “Rice protein-binding microarrays: a tool to detect cis-acting elements near promoter regions in rice”
Whole data set: some 68,000 sequences, median “fluorescence intensity (a.u.)” near 9,100, cut for the highest 2% near 16,000. What follows is part of a selection rich in the highest values, with near analogues and random picks from the rest.

The sequences below were run against OsWRKY34 (Oryza sativa, UniProt Q0JBA9 1-250) (assay: protein-binding microarray (RPBM); PBS, 2% BSA, 51.3 ng/ul salmon testes DNA, 50 uM zinc acetate, 200 nM TF, 25 C, 1 h; high values mean tight binding). Conditions: protein: recombinant; tags: N-terminal polyhistidine and DsRed monomer fusion (pET32a); label: CyDye5-dUTP incorporated in the synthesized complementary strand; 3' TTTTT single-stranded linker to array surface; dsDNA, one strand shown.
Chain of OsWRKY34 (Q0JBA9 entry or part of it): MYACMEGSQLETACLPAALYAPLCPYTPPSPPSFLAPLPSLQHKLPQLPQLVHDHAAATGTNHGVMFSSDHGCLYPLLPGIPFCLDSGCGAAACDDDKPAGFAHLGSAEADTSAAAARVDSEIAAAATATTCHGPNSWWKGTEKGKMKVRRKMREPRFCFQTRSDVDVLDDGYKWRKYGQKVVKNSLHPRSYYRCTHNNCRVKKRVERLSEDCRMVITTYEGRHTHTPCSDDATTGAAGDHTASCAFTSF
Outline: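 Using Ni–NTA, transcription factors fused N-terminally to polyhistidine and DsRed were purified after expression in E. coli BL21-CodonPlus. These were incubated at 200 nM with a blocked, double-stranded custom Agilent array for 1 h at 25 °C in a buffer containing 50 µM zinc acetate, and the array was washed. The binding signal is per-feature fluorescence intensity (arbitrary units) on an Axon 4000B scanner.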

Sequence	binding signal
AACGGTCAAATATGTGCTAAAAAGTCAACGGTGTCAAATACGGAGTCACCTAGTGCAG	11300 fluorescence intensity (a.u.)
AATCCCAAGCTAGGTGTTGACCATGGGTCAACAATCTCCCCGGAGTCACCTAGTGCAG	9470 fluorescence intensity (a.u.)
TTCCACAGAGTCAAGTCCACAGAACGTATGCTCCATGTTCCGGAGTCACCTAGTGCAG	8160 fluorescence intensity (a.u.)
TTTTGTCCTTCAACCTGTTGAAGTTGTTTTCAGTTGTTCACGGAGTCACCTAGTGCAG	11600 fluorescence intensity (a.u.)
GCTCGGGCATCCTTTTTAAGGGCTCGGGGCGGCGGAATCACGGAGTCACCTAGTGCAG	8290 fluorescence intensity (a.u.)
TTCGGGGAGGGTTTTCGGGGACAGCAGCTGCGGGCTTAAACGGAGTCACCTAGTGCAG	18700 fluorescence intensity (a.u.)
AGCCTTATCTCTTCATCGGTTCATCCGGTGCCTGTTGTCTCGGAGTCACCTAGTGCAG	8990 fluorescence intensity (a.u.)
CCTCATCCCGTCCAGCGTTCACCCGACGTCGCCCGTCGCACGGAGTCACCTAGTGCAG	10500 fluorescence intensity (a.u.)
CCTGTTACCTGTTTGGCTGACTTGGTCAAACACAACTCACCGGAGTCACCTAGTGCAG	9460 fluorescence intensity (a.u.)
CGTGGTAATTTTTATTGGTAAGTGGTGGTGAAGTGGGTGACGGAGTCACCTAGTGCAG	8300 fluorescence intensity (a.u.)
ACCGACTCAAAAACCTAACGGCACTTTTTTTATTTTCAACCGGAGTCACCTAGTGCAG	10600 fluorescence intensity (a.u.)
TCTCGTGTTCCTCTTCACTACCACTTCTAGAAGCTTCCTCCGGAGTCACCTAGTGCAG	8020 fluorescence intensity (a.u.)
TAAAATTCTGTTCCGCCGCGTTTGCCCTCGTCAACTAATCCGGAGTCACCTAGTGCAG	9750 fluorescence intensity (a.u.)
TGGCGGATTGATCTGGAGGTGGGCTTGTTGGGGTTGCTGTCGGAGTCACCTAGTGCAG	18200 fluorescence intensity (a.u.)
AATTCGGGGTTTGGGGCCGCGGAGGGGTGCTTACGTGAGTCGGAGTCACCTAGTGCAG	15100 fluorescence intensity (a.u.)
CGTGTGGGTGGGTGGGTGGAGTGGACTGGTTTCTGTGAGCCGGAGTCACCTAGTGCAG	18500 fluorescence intensity (a.u.)
TTTCACCTAGTCCTAGCCTAATTCGTCTATCTTTATCAATCGGAGTCACCTAGTGCAG	9710 fluorescence intensity (a.u.)
AAGATTCTTCTCTTCGTCGACGACCCGGCCTCTCGCTCTCCGGAGTCACCTAGTGCAG	9630 fluorescence intensity (a.u.)
CCTCGTTTTTTTTTTTGGGTTCATCTCGTGTGTTCCGTGACGGAGTCACCTAGTGCAG	18400 fluorescence intensity (a.u.)
GAAAGTGGGAGAGAGAATAGGTTGGGGTGGTTGGTTTGGGCGGAGTCACCTAGTGCAG	14700 fluorescence intensity (a.u.)
TTTCGTCAGCTGATCGTATATTGACCTTTTCTGTCTCTGTCGGAGTCACCTAGTGCAG	10500 fluorescence intensity (a.u.)

Sequence	binding signal
ACTAACGAAATTACTACTTCGTAGGGGTAGGGGTGGCGTGCGGAGTCACCTAGTGCAG	9370 fluorescence intensity (a.u.)
TTTGCTCCACACCACACAACACACATTGTACGGCGTTGCTCGGAGTCACCTAGTGCAG	8210 fluorescence intensity (a.u.)
GGTTGACCGTAGTCAACTCGCCACGTTGACTAGAACCGAGCGGAGTCACCTAGTGCAG	17900 fluorescence intensity (a.u.)
GCCGTGGTGGTGTGGGGATCGTGTTGTGGCGGCGGATTGGCGGAGTCACCTAGTGCAG	8690 fluorescence intensity (a.u.)
TGATTTTTTGACAAACATTTGACCTTTCGTCTTATTTAAACGGAGTCACCTAGTGCAG	8620 fluorescence intensity (a.u.)
ATATATGTTCTCTTAGTGTCTTTATTTTTAATATTTTTAACGGAGTCACCTAGTGCAG	8530 fluorescence intensity (a.u.)
TGATAGTGGTGGGGTGGTATTGGTCCTAGCTTTGTACTCCCGGAGTCACCTAGTGCAG	18700 fluorescence intensity (a.u.)
AACAGCTCTCGATCTGATCGTCCCCACACCGCACGCTGACCGGAGTCACCTAGTGCAG	9930 fluorescence intensity (a.u.)
GTGGTGGTGGTGGTGGTGGTGGCGGCGGCGGCCGGCCATGCGGAGTCACCTAGTGCAG	20000 fluorescence intensity (a.u.)
CCTCTTCTCCTTCGGTGTGTTCGTCGATGTGCTTTGCTGACGGAGTCACCTAGTGCAG	8580 fluorescence intensity (a.u.)
GCACACCCTCGCTCTGACGACCCTGTCACGTTGAGCTACGCGGAGTCACCTAGTGCAG	8240 fluorescence intensity (a.u.)
TCCTTCTCTGACTCTGTCTTGGCCATCCTATTCCTAGCTCCGGAGTCACCTAGTGCAG	10600 fluorescence intensity (a.u.)
CCATTGACTTTTTGTCCAACGTTTGACCATTCGTCTTATTCGGAGTCACCTAGTGCAG	17000 fluorescence intensity (a.u.)
TCTCTCTCCTTTTGTTGCTTCCATTTCTCGTTCTTGCACGCGGAGTCACCTAGTGCAG	10500 fluorescence intensity (a.u.)
CTCCTCATCCTCATCGTCGCCGCCGCCCACGTCGTCTCGCCGGAGTCACCTAGTGCAG	9110 fluorescence intensity (a.u.)
GAGGTGGCTTTGGCGGCGGAGTGGGAGGCGGTGGTGGTGGCGGAGTCACCTAGTGCAG	10000 fluorescence intensity (a.u.)
TCAGGCTCTCACTCGCGCTGCATGCCACACTGCTTCTTCTCGGAGTCACCTAGTGCAG	16400 fluorescence intensity (a.u.)
GCCCGCGCCGTCTACCAGGACGCCGACGTCTACCTCCTCGCGGAGTCACCTAGTGCAG	8470 fluorescence intensity (a.u.)
CGGGGAGTCGTTGCTGTTCTTGTTCTTGGTCGAGGTTGAGCGGAGTCACCTAGTGCAG	14500 fluorescence intensity (a.u.)
GGCGGCGCGGGTTTAGCGGGATGGGGAGGCGGCGAGTGGCCGGAGTCACCTAGTGCAG	8140 fluorescence intensity (a.u.)
AAGGGCAGAGGAGAGGAGTTGCAGTGTGGTGTGTGGCATGCGGAGTCACCTAGTGCAG	8870 fluorescence intensity (a.u.)
